The structures appear in SMILES notation. About 83,000 compounds went through this panel and 20% of them were active in at least one assay; those are over-represented in the sample as a whole.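 For each line, cells grew in 96-well plates with the test compound present at a single concentration for 48 hours.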 A number with no mark means an inactive call. The source made the active and inactive calls. Rule for the calls: active = growth percent below 10; inactive = the rest.

One assay relates to SF-539 CNS. The assay can be described thus: NCI-60 one-dose screen, 48 h (100 = growth as untreated, 0 = no growth, -100 = all killed). The note with it: 10 µM unless noted.
Consider `Nc1c(F)cc(-c2nc3cc(F)ccc3[se]2)cc1Br`, for which the growth is 87.6%.

As for `O=[N+]([O-])CC(c1ccccc1Cl)c1c(-c2ccccc2)[nH]c2ccccc12` (centres undefined), the growth was 27.2%.

Take `CC(CO)NC1CCCCC1` (centres undefined): the growth is 91.8%.

As for `OCCNC(Cc1ccccc1)c1ccc2c(c1)OCO2` (centres undefined), the growth was 104%.

With `Clc1cccc(N2COOC3(OOC2)C2CC4CC(C2)CC3C4)c1`, the growth was 73.3%.

A further assay relates to UACC-257 melanoma. Described as above. Conditions: 10 µM unless noted.
Take `CCCC[C@H](NC(=O)[C@H]1CCCCN1C)C(=O)N(C)[C@H](C[C@@H](OC(C)=O)c1nc(C(=O)N[C@@H](Cc2ccccc2)C[C@H](C)C(=O)OCC)cs1)C(C)C`: the growth is 49.5%.

Turning to `O=C([O][Hg][CH2]C1OCCOC1[CH2][Hg][O]C(=O)c1ccccc1)c1ccccc1` (centres undefined), the growth is -96.4% (active).

Consider `Cn1cc(-c2csc(-c3cn(CCN4CCOCC4)c4ccccc34)n2)c2cccnc21`, for which the growth is 90.7%.

As for `O=C(O)c1c(Cl)n(Cc2ccc(O)cc2)c2ccc(O)cc12`, the growth was 101%.

With `CCCCCCCCCCCCCCCCCCOc1ccccc1COP(=O)(O)OOCC[N+](C)(C)C`, the growth is 11.5%.

Consider `CC(C)(C)N1CC1C#N` (centres undefined), for which the growth was 105%.

Regarding `COC(=O)[C@@H](C)C[C@H](Cc1ccc2ccccc2c1)NC(=O)c1csc([C@@H](C[C@H](C(C)C)N(C)C(=O)[C@@H](NC(=O)[C@H]2CCCCN2C)C(C)C)OC(C)=O)n1`, the growth is 77%.

Take `CCCCC1(CCC)C(=O)NC(=S)NC1=O`: the growth is 131%.

Consider `Nc1ccc(Cl)cc1`, for which the growth was 86.4%.

As to `COc1ccc([As]=[As]c2ccc(OC)c(NCS(=O)(=O)O)c2)cc1NCS(=O)(=O)O` (centres undefined), the growth is 27.6%.

For `CC1(C)C(C(=O)c2cn(CCCCF)c3ccccc23)C1(C)C`, the growth was 81.1%.

For `O=[N+]([O-])c1ccc([Se]C2CCCCC2Cl)c([N+](=O)[O-])c1` (centres undefined), the growth was 59.2%.

For the compound `COP(=O)(OC)C(O)c1ccc(Cl)cc1` (centres undefined), the growth was 99.7%.

Take `Cc1cnc(/C=C/C(=O)O)cc1-c1cc2c(cc1C)C(C)(C)CCC2(C)C`: the growth was 38.3%.

With `COC(=O)[C@H](C[C@H](Cc1ccccc1)NC(=O)c1csc([C@@H](C[C@H](C(C)C)N(C)C(=O)[C@@H](NC(=O)[C@H]2CCCCN2C)C(C)C)OC(C)=O)n1)NC(=O)OCc1ccccc1`, the growth was 13.9% [8.5 µM].

`Cc1ccc2c(C(C[N+](=O)[O-])c3cccs3)c(-c3ccccc3)[nH]c2c1` (centres undefined): the growth is 30%.

Turning to `CCOC(=O)[C@@H](C)C[C@H](Cc1ccccc1)NC(=O)c1csc([C@@H](C[C@H](C(C)C)N(C)C(=O)[C@@H](NC(=O)[C@H]2CCCCN2C)C(C)(C)C)OC(C)=O)n1`, the growth was 41.7%.

As to `NC(=O)C(Br)c1ccccc1` (centres undefined), the growth is 83.3%.

`CC(=O)O[C@H](C[C@H](C(C)C)N(C)C(=O)[C@@H](NC(=O)[C@H]1CCCCN1C)C(C)C)c1nc(C(=O)N[C@@H](Cc2ccccc2)C[C@H](C)C(=O)O)c(CCOCc2ccccc2)s1`: the growth is 54.5%.

On to `O=NN1CCCc2cccc(O)c21`, for which the growth is 57.4%.

For `C#C[C@]1(OC(=O)CCCCCC)CC[C@H]2[C@@H]3CCC4=CC(=O)CC[C@@H]4[C@H]3CC[C@@]21C`, the growth was 55%.

Consider `CC(=O)OC1C(OC/C2=C/C3[C@@H](C(C)C)CC=C(C)[C@@H]3CC(OC(=O)/C=C/c3cn(C)cn3)[C@]3(C)C=C[C@@]2(O)O3)OCC(O)C1O` (some centres undefined), for which the growth is 60.7%.

Take `COC1CC2c3ccccc3C1C(C)=[N+]2C` (centres undefined): the growth was 95.6%.

In the case of `NC(=O)CNc1ccc([As]=[As]c2ccc(NCC(N)=O)cc2)cc1` (centres undefined), the growth was 37.2%.

In the case of `CCCCCN(CCCCC)CC(O)c1cc(Cl)ccc1OC` (centres undefined), the growth is 47.4%.

For `ClC1=C(Cl)C(Cl)(C2(Cl)C(Cl)=C(Cl)C(Cl)=C2Cl)C(Cl)=C1Cl`, the growth was -60.4% (active).

For the compound `CCOC(=O)[C@@H](C)C[C@H](Cc1ccccc1)NC(=O)c1nc([C@@H](C[C@H](C(C)C)N(C)C(=O)[C@@H](NC(=O)[C@H]2CCCCN2C)C(C)C)OC(C)=O)sc1CCOCc1ccccc1`, the growth is -7.85% (active).

In the case of `COC(=O)N[C@H]1CCc2c(Br)c(OC)c(OC)c(OC)c2-c2ccc(SC)c(=O)cc21`, the growth is 67.4%.

As to `O=C(CC1(O)C(=O)Nc2ccc(Br)cc21)c1ccc(C(=O)NCC2CCC3(CC2)OOC2(CCCCC2)OO3)cc1` (centres undefined), the growth was 49.4%.

The record behind these values is PubChem BioAssay (NCI).
